# Experimental data published in PubChem BioAssay AID449762 (Southern Research Specialized Biocontainment Screening …, 2010).
# About 1,900 (0.58%) of roughly 330,000 compounds were called active. Inconclusive results (about 4%) are left out. The list is a sample of the results. Entries with a potency or affinity are not part of this list. Values without a mark were called inactive. No stated cut-off is given here; in the data, inconclusive means inhibition above about 70% without an active follow-up result; inactive means below that.
# Experiment: M. tuberculosis growth inhibition, HTS (AID 449762);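 further: bacterial growth assessed after seven days of incubation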
# Conditions: M. tuberculosis H37Rv growth inhibition, 7H9 media; at 25 µM; active compounds read high
row,SMILES,inhibition [%]
1,Cc1ccc(NCC(O)C(O)C(O)CO)cc1C (configuration not stated),-7.11
2,COc1ccc(N(C(=O)/C=C/C(=O)Nc2cc(C)on2)C(C(=O)NC2CCCC2)c2ccccc2C)cc1 (configuration not stated),40
3,Cc1cc(NC(=O)CCC(=O)N(c2ccccc2)C(C(=O)NC2CCCC2)c2ccccc2C)no1 (configuration not stated),0.1
4,CCCCCn1c(CCC(=O)Oc2ccccc2OC)nc2c1c(=O)[nH]c(=O)n2CCCC,4.88
5,COc1ccccc1CNC(=O)COC(=O)c1ccccc1SCC(=O)N1CCCC1,1.81
6,COc1ccccc1OCC(=O)N(Cc1nnc(-c2ccccc2Cl)o1)C1CC1,0.28
7,COCCN(Cc1ccccc1)P(=O)(O)c1ccccc1OCC(=O)O,-0.51
8,C/C(O)=C/c1nc2ccccc2[nH]c1=O,3.14
9,Cc1ccc2oc(=O)c(/C=C(\O)c3ccccc3)nc2c1,-2.76
10,CC(=O)Nc1ccc(NC(=O)C(C)Oc2ccc(C)nc2[N+](=O)[O-])cc1 (configuration not stated),6.29
11,CCN(CCn1cccn1)C(=O)c1cc(COc2cccc3cccnc23)on1,-3.82
12,Cc1ccc(C(=O)N2CCN(CCNC(=O)C(=O)NCc3ccc(Cl)cc3)CC2)cc1,4.33
13,CC(C)(C)c1ccc(C(=O)N2CCN(CCNC(=O)C(=O)NCc3ccccc3)CC2)cc1,-0.83
14,O=C(Nc1ccccc1)N(CCCN1CCOCC1)Cc1ccccc1F,-5.07
15,CCOC(=O)N1CCC2(CC1)CC(=O)c1c(ccc3oc(C(=O)O)c(C)c13)O2,-2.67
16,c1ccc2c(c1)CC(N1CCCCC1)c1ccccc1S2 (configuration not stated),0.42
17,COc1ccc2c(c1)CC(N1CCN(C)CC1)c1cc(OC)ccc1S2 (configuration not stated),9.95
18,O=C(Nc1cc([N+](=O)[O-])ccc1C(=O)NCCN1CCOCC1)c1ccccc1,5.18
19,COCCn1c(SCc2nnc(-c3ccc(OC)c(OC)c3)o2)nnc1-c1ccncc1,5.88
20,Cc1ccc(-c2nnc(NCc3nc4ccccc4[nH]3)c3ccccc23)cc1S(=O)(=O)N(C)C,-2.52
21,Cn1c(-c2sc3cc(C(F)(F)F)cnc3c2-c2ccccn2)n[nH]c1=S,-2.76

row,SMILES,inhibition [%]
1,O=C(OCC(=O)N1CCCC1)c1ccccc1O,3.14
2,O=C(OCC(=O)N1CCCCCC1)c1ccccc1Br,4.05
3,CC1CN(C(=O)COC(=O)c2ccc(F)cc2Cl)CC(C)O1 (configuration not stated),6.83
4,CC12CCC(C(=O)NCCCN3CCOCC3)(C(Br)C1=O)C2(C)C (configuration not stated),-0.09
5,Cc1cc(Cc2c(O)[nH]c(=S)[nH]c2=O)ccc1OC(C)C,-6.7
6,COC(=O)C1(CC2CC(c3ccccc3)=NO2)CCN(C(=O)OC(C)(C)C)CC1 (configuration not stated),3.82
7,Cc1cc(Cl)ccc1OCCCC(N)=O,-4.53
8,Cc1cc(Cl)ccc1OCCCC(=O)NN,13.1
9,CCc1ccc(/C=C2/SC(=S)N(CCC(=O)NCCCN3CCOCC3)C2=O)cc1,-8.2
10,CN1CCN(c2ccc(NC(=O)c3ccc(-c4cccc([N+](=O)[O-])c4)o3)cc2)CC1,0.14
11,CC(C)(C)C(=O)N1CCN(c2ccc(NC(=O)c3ccco3)cc2)CC1,2.75
12,COCCN1CCN(C(=O)c2cc(COc3cc(C)ccc3C)on2)CC1,-2.97
13,Cc1cnc(NC(=O)CC2CCCC2)s1,1.33
14,Cc1cnc(NC(=O)C2CCC(C(C)(C)C)CC2)s1 (configuration not stated),-5.46
15,Cc1cccc(NC(=O)COC(=O)c2ccc3c(=O)n4c(nc3c2)CCC4)c1,0.33
16,CCNC(=O)NC(=O)C(C)On1nnc2ccc(S(=O)(=O)N(CC)CC)cc21 (configuration not stated),-3.62
17,C=CCSc1nc(N)c2c(C)c(C)sc2n1,-14.5
18,O=c1c2c(-c3ccccc3)csc2ncn1/N=C/c1cccc([N+](=O)[O-])c1O,0.37
19,O=c1c2c(-c3ccc(Cl)cc3)csc2ncn1/N=C/c1cccc([N+](=O)[O-])c1O,3.59
20,CCOC(=O)N1CCN(c2c(NCC3CCCO3)c(=O)c2=O)CC1 (configuration not stated),2.94
21,COC(=O)c1cccc(NC(=O)CSc2nnc(C)o2)c1,3.7

row,SMILES,inhibition [%]
1,Nc1ccc(CC2SC(=O)NC2=O)cc1 (configuration not stated),-2.9
2,CCOc1ccc(CC2S/C(=N/c3ccccn3)NC2=O)cc1 (configuration not stated),-1.03
3,CCc1c(C(=O)Nc2ccc(OC)cc2)[nH]c(C)c1C(C)=O,0.65
4,O=S(=O)(Nc1ncccn1)c1ccc(Cl)cc1,-3.71
5,CCCC(=O)Nc1nc2nc(-c3ccccc3)cc(=O)n2[nH]1,-6.79
6,CCC(=O)Nc1nc2nc(-c3ccccc3)cc(=O)n2[nH]1,-4.67
7,Clc1cccc(Cl)c1COc1ccncc1,-7.66
8,O=C(CNC(=O)c1ccccc1Cl)OC1CCOC1=O (configuration not stated),0.14
9,CC(=O)c1cccc(NC(=S)NC2CCCCC2)c1,0.31
10,CC(=O)c1cccc(NC(=S)NC2CC2)c1,-5.17
11,S=C(Nc1ccc2nsnc2c1)NC1CCCCC1,-5.66
12,O=C(Nc1ccc2nsnc2c1)C1CC1,0.63
13,CCc1c(C)sc(NC(=O)c2cc(-c3cc(OC)ccc3OC)on2)c1C#N,9.02
14,CCCCCCCCNC(CO)(CO)CO,-13.8
15,O=C(C1=C[C@H](c2ccc(Br)cc2)C[C@H](OCCCCO)O1)N1CCOCC1,8.9
16,CCn1cc(CNC(=O)C2CCC(=O)N(C3CCCCCC3)C2)cn1 (configuration not stated),-6.38
17,COC(=O)C1=NNC(C(=O)c2ccco2)C1c1ccccc1 (configuration not stated),4.3
18,CCOC(=O)c1ccccc1NC(=O)COC(=O)C1CCCC1,27.5
19,CC[C@@H](C)[C@H](CN[C@H](CNC)[C@@H](C)O)NCCc1ccc(OC)cc1,0.9
20,CC[C@H](C)[C@@H](CNC)NC[C@@H](Cc1ccc(O)cc1)NCC(C)(C)C,-12.2
